From the supplement of paper PMC8728848
This excerpt belongs to a sample that is enriched for the strongest signals.

Columns and labels:
Assay in all cases: glycan array binding signal (z-score within array); higher = stronger binding
Details in all cases: glycan notation: IUPAC condensed, linker removed
Fuc(a1-2)Gal(b1-3)GalNAc = target: Fuc(a1-2)Gal(b1-3)GalNAc
Procedure, shortened: (§1)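 The Consortium for Functional Glycomics database supplied 3228 glycan arrays, of which those lacking an available protein sequence were dropped. The binding signal, a within-array Z-score, was averaged across arrays of the same protein sequence and across linkers. Negative scores can be read as non-binding.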

[1] = target: Fuc(a1-2)Gal(b1-3)GalNAc(b1-4)[Neu5Ac(a2-3)]Gal(b1-4)Glc
Procedure, shortened: as §1

[2] = target: Fuc(a1-2)Gal(b1-3)GlcNAc(b1-2)Man(a1-3)[Fuc(a1-2)Gal(b1-3)GlcNAc(b1-2)Man(a1-6)]Man(b1-4)GlcNAc(b1-4)GlcNAc
Procedure, shortened: as §1

[3] = target: Fuc(a1-2)Gal(b1-4)GlcNAc(b1-3)Gal(b1-4)GlcNAc
Procedure, shortened: as §1

[4] = target: Fuc(a1-2)Gal(b1-4)[Fuc(a1-3)]GlcNAc
Procedure, shortened: as §1

[5] = target: Fuc(a1-2)Gal(b1-4)[Fuc(a1-3)]GlcNAc(b1-3)Gal(b1-4)[Fuc(a1-3)]GlcNAc
Procedure, shortened: as §1

[6] = target: Fuc(a1-2)[Gal(a1-3)]Gal(b1-3)GalNAc(b1-3)Gal(a1-4)Gal(b1-4)Glc
Procedure, shortened: as §1

[7] = target: Fuc(a1-2)[Gal(a1-3)]Gal(b1-3)GlcNAc(b1-3)GalNAc
Procedure, shortened: as §1

[8] = target: Fuc(a1-2)[Gal(a1-3)]Gal(b1-4)[Fuc(a1-3)]Glc
Procedure, shortened: as §1

[9] = target: Fuc(a1-2)[GalNAc(a1-3)]Gal
Procedure, shortened: as §1

[10] = target: Fuc(a1-2)[GalNAc(a1-3)]Gal(b1-4)GlcNAc(b1-2)Man
Procedure, shortened: as §1

[11] = target: Fuc(a1-3)[Gal(b1-4)]GlcNAc(b1-3)Gal(b1-3)[Fuc(a1-4)]GlcNAc
Procedure, shortened: as §1

Gal(a1-3)Gal(b1-4)GlcNAc = target: Gal(a1-3)Gal(b1-4)GlcNAc
Procedure, shortened: as §1

[12] = target: Gal(a1-3)Gal(b1-4)GlcNAc(b1-2)Man
Procedure, shortened: as §1

Gal(a1-4)Gal(b1-4)GlcNAc = target: Gal(a1-4)Gal(b1-4)GlcNAc
Procedure, shortened: as §1

[13] = target: Gal(a1-4)Gal(b1-4)GlcNAc(b1-2)Man(a1-3)[Gal(a1-4)Gal(b1-4)GlcNAc(b1-2)Man(a1-6)]Man(b1-4)GlcNAc(b1-4)GlcNAc
Procedure, shortened: as §1

[14] = target: Gal(b1-3)GlcNAc(b1-2)Man(a1-3)[GlcNAc(b1-4)][Gal(b1-3)GlcNAc(b1-2)Man(a1-6)]Man(b1-4)GlcNAc(b1-4)GlcNAc
Procedure, shortened: as §1

[15] = target: Gal(b1-3)GlcNAc(b1-2)[Gal(b1-3)GlcNAc(b1-6)]Man(a1-6)[Gal(b1-3)GlcNAc(b1-2)Man(a1-3)]Man(b1-4)GlcNAc(b1-4)GlcNAc
Procedure, shortened: as §1

[16] = target: Gal(b1-3)GlcNAc(b1-3)GalNAc
Procedure, shortened: as §1

[17] = target: Gal(b1-3)[Fuc(a1-4)]GlcNAc(b1-2)Man(a1-3)[Gal(b1-3)[Fuc(a1-4)]GlcNAc(b1-2)Man(a1-6)]Man(b1-4)GlcNAc(b1-4)[Fuc(a1-6)]GlcNAc
Procedure, shortened: as §1

[18] = target: Gal(b1-4)GlcNAc(b1-2)Man(a1-3)[GlcNAc(b1-2)Man(a1-6)]Man(b1-4)GlcNAc(b1-4)GlcNAc
Procedure, shortened: as §1

[19] = target: Gal(b1-4)GlcNAc(b1-2)[Gal(b1-4)GlcNAc(b1-6)]Man(a1-6)[Gal(b1-4)GlcNAc(b1-2)Man(a1-3)]Man(b1-4)GlcNAc(b1-4)[Fuc(a1-6)]GlcNAc
Procedure, shortened: as §1

[20] = target: Gal(b1-4)GlcNAc(b1-2)[Gal(b1-4)GlcNAc(b1-6)]Man(a1-6)[GlcNAc(b1-4)][Gal(b1-4)GlcNAc(b1-2)[Gal(b1-4)GlcNAc(b1-4)]Man(a1-3)]Man(b1-4)GlcNAc(b1-4)[Fuc(a1-6)]GlcNAc
Procedure, shortened: as §1

[21] = target: Gal(b1-4)GlcNAc(b1-3)Gal(b1-4)GlcNAc(b1-3)Gal(b1-4)GlcNAc(b1-3)Gal(b1-4)GlcNAc(b1-2)Man(a1-3)[Gal(b1-4)GlcNAc(b1-3)Gal(b1-4)GlcNAc(b1-3)Gal(b1-4)GlcNAc(b1-3)Gal(b1-4)GlcNAc(b1-2)Man(a1-6)]Man(b1-4)GlcNAc(b1-4)[Fuc(a1-6)]GlcNAc
Procedure, shortened: as §1

[22] = target: Gal3S(b1-4)[Fuc(a1-3)]Glc6S
Procedure, shortened: as §1

GalNAc(b1-3)GlcNAc = target: GalNAc(b1-3)GlcNAc
Procedure, shortened: as §1

GalNAc(b1-4)Gal(b1-4)Glc = target: GalNAc(b1-4)Gal(b1-4)Glc
Procedure, shortened: as §1

[23] = target: GlcNAc(a1-4)Gal(b1-4)GlcNAc(b1-3)Gal(b1-4)GlcNAc(b1-3)Gal(b1-4)GlcNAc
Procedure, shortened: as §1

[24] = target: GlcNAc(b1-3)Gal(b1-4)GlcNAc(b1-3)Gal(b1-4)GlcNAc(b1-3)Gal(b1-4)GlcNAc(b1-2)Man(a1-3)[GlcNAc(b1-3)Gal(b1-4)GlcNAc(b1-3)Gal(b1-4)GlcNAc(b1-3)Gal(b1-4)GlcNAc(b1-2)Man(a1-6)]Man(b1-4)GlcNAc(b1-4)[Fuc(a1-6)]GlcNAc
Procedure, shortened: as §1

[25] = target: GlcNAc(b1-3)Gal(b1-4)GlcNAc(b1-3)Gal(b1-4)GlcNAc(b1-3)Gal(b1-4)GlcNAc(b1-3)Gal(b1-4)GlcNAc(b1-2)Man(a1-3)[GlcNAc(b1-3)Gal(b1-4)GlcNAc(b1-3)Gal(b1-4)GlcNAc(b1-3)Gal(b1-4)GlcNAc(b1-3)Gal(b1-4)GlcNAc(b1-2)Man(a1-6)]Man(b1-4)GlcNAc(b1-4)GlcNAc
Procedure, shortened: as §1

GlcNAc(b1-3)Man = target: GlcNAc(b1-3)Man
Procedure, shortened: as §1

[26] = target: GlcNAc(b1-4)GlcNAc(b1-4)GlcNAc(b1-4)GlcNAc(b1-4)GlcNAc
Procedure, shortened: as §1

Kdn(a2-3)Gal(b1-3)GalNAc = target: Kdn(a2-3)Gal(b1-3)GalNAc
Procedure, shortened: as §1

[27] = target: Man(a1-3)[Man(a1-6)]Man(a1-6)[Man(a1-3)]Man
Procedure, shortened: as §1

[28] = target: Neu5Ac(a2-3)Gal(b1-3)GlcNAc(b1-2)Man(a1-3)[Neu5Ac(a2-3)Gal(b1-3)GlcNAc(b1-2)Man(a1-6)]Man(b1-4)GlcNAc(b1-4)GlcNAc
Procedure, shortened: as §1

[29] = target: Neu5Ac(a2-3)Gal(b1-4)GlcNAc(b1-3)Gal(b1-4)GlcNAc(b1-3)GalNAc
Procedure, shortened: as §1

[30] = target: Neu5Ac(a2-3)Gal(b1-4)[Fuc(a1-3)]GlcNAc(b1-2)Man
Procedure, shortened: as §1

[31] = target: Neu5Ac(a2-3)Gal(b1-4)[Fuc(a1-3)]GlcNAc(b1-3)GalNAc
Procedure, shortened: as §1

[32] = target: Neu5Ac(a2-3)Gal6S(b1-4)GlcNAc
Procedure, shortened: as §1

[33] = target: Neu5Ac(a2-6)Gal(b1-4)GlcNAc(b1-2)Man(a1-3)[Man(a1-6)]Man(b1-4)GlcNAc(b1-4)GlcNAc
Procedure, shortened: as §1

[34] = target: Neu5Ac(a2-6)Gal(b1-4)GlcNAc(b1-3)Gal(b1-4)GlcNAc(b1-3)Gal(b1-4)GlcNAc
Procedure, shortened: as §1

[35] = target: Neu5Ac(a2-6)Gal(b1-4)GlcNAc(b1-3)Gal(b1-4)[Fuc(a1-3)]GlcNAc(b1-3)Gal(b1-4)[Fuc(a1-3)]GlcNAc
Procedure, shortened: as §1

[36] = target: Neu5Ac(a2-6)Gal(b1-4)GlcNAc(b1-6)[Gal(b1-3)]GalNAc
Procedure, shortened: as §1

[37] = target: Neu5Ac(a2-8)Neu5Ac(a2-8)Neu5Ac(a2-3)[Gal(b1-3)GalNAc(b1-4)]Gal(b1-4)Glc
Procedure, shortened: as §1

[38] = target: Neu5Gc(a2-3)Gal(b1-4)GlcNAc(b1-3)Gal(b1-4)GlcNAc(b1-2)Man(a1-3)[Neu5Gc(a2-3)Gal(b1-4)GlcNAc(b1-3)Gal(b1-4)GlcNAc(b1-2)Man(a1-6)]Man(b1-4)GlcNAc(b1-4)GlcNAc
Procedure, shortened: as §1

[39] = target: Neu5Gc(b2-6)Gal(b1-4)GlcNAc
Procedure, shortened: as §1

B1: Thrombomodulin Extracellular (Mus musculus), P15306 (protein)
chain: MLGIFFLGVLAPASLGLSALAKLQPTGSQCVEHECFALFQGPATFLDASQACQRLQGHLMTVRSSVAADVISLLLSQSSMDLGPWIGLQLPQGCDDPVHLGPLRGFQWVTGDNHTSYSRWARPNDQTAPLCGPLCVTVSTATEAAPGEPAWEEKPCETETQGFLCEFYFTASCRPLTVNTRDPEAAHISSTYNTPFGVSGADFQTLPVGSSAAVEPLGLELVCRAPPGTSEGHWAWEATGAWNCSVENGGCEYLCNRSTNEPRCLCPRDMDLQADGRSCARPVVQSCNELCEHFCVSNAEVPGSYSCMCETGYQLAADGHRCEDVDDCKQGPNPCPQLCVNTKGGFECFCYDGYELVDGECVELLDPCFGSNCEFQCQPVSPTDYRCICAPGFAPKPDEPHKCEMFCNETSCPADCDPNSPTVCECPEGFILDEGSVCTDIDECSQGECFTSECRNFPGSYECICGPDTALAGQISKDCDPIPVREDTKEEEGSGEPPVSPTPGSPTGPPSARPVHSGVLIGISIASLSLVVALLALLCHLRKKQGAARAELEYKCASSAKEVVLQHVRTDRTLQKF
glycan array binding signal (z-score) (Fuc(a1-2)Gal(b1-3)GalNAc): -0.717 | glycan array binding signal (z-score) [1]: -0.952 | glycan array binding signal (z-score) [2]: 2.48 | glycan array binding signal (z-score) [3]: 0.406 | glycan array binding signal (z-score) [4]: -0.221 | glycan array binding signal (z-score) [5]: 0.048 | glycan array binding signal (z-score) [6]: 1.38 | glycan array binding signal (z-score) [7]: 2.8 | glycan array binding signal (z-score) [8]: -1.18 | glycan array binding signal (z-score) [9]: -0.162 | glycan array binding signal (z-score) [10]: 1.79 | glycan array binding signal (z-score) [11]: -0.513 | glycan array binding signal (z-score) (Gal(a1-3)Gal(b1-4)GlcNAc): -0.81 | glycan array binding signal (z-score) [12]: -2.66 | glycan array binding signal (z-score) (Gal(a1-4)Gal(b1-4)GlcNAc): -0.239 | glycan array binding signal (z-score) [13]: 1.73 | glycan array binding signal (z-score) [14]: 0.655 | glycan array binding signal (z-score) [15]: 0.399 | glycan array binding signal (z-score) [16]: -0.059 | glycan array binding signal (z-score) [17]: 2.94 | glycan array binding signal (z-score) [18]: -1.49 | glycan array binding signal (z-score) [19]: -0.135 | glycan array binding signal (z-score) [20]: -0.329 | glycan array binding signal (z-score) [21]: 2.27 | glycan array binding signal (z-score) [22]: 2.97 | glycan array binding signal (z-score) (GalNAc(b1-3)GlcNAc): -0.126 | glycan array binding signal (z-score) (GalNAc(b1-4)Gal(b1-4)Glc): 3.27 | glycan array binding signal (z-score) [23]: 2.52 | glycan array binding signal (z-score) [24]: 1.85 | glycan array binding signal (z-score) [25]: -0.332 | glycan array binding signal (z-score) (GlcNAc(b1-3)Man): 0.187 | glycan array binding signal (z-score) [26]: 1.75 | glycan array binding signal (z-score) (Kdn(a2-3)Gal(b1-3)GalNAc): -0.442 | glycan array binding signal (z-score) [27]: 2.92 | glycan array binding signal (z-score) [28]: 2.55 | glycan array binding signal (z-score) [29]: -0.036 | glycan array binding signal (z-score) [30]: -1.17 | glycan array binding signal (z-score) [31]: 2.09 | glycan array binding signal (z-score) [32]: -0.167 | glycan array binding signal (z-score) [33]: 2.56 | glycan array binding signal (z-score) [34]: -0.19 | glycan array binding signal (z-score) [35]: -0.473 | glycan array binding signal (z-score) [36]: -1.23 | glycan array binding signal (z-score) [37]: 2.49 | glycan array binding signal (z-score) [38]: 1.29 | glycan array binding signal (z-score) [39]: -0.009
